# Assay outcomes as filed in PubChem.
# NPC1 promoter act: qHTS Assay for NPC1 Promoter Activators. Huh7 NPC1 promoter luciferase reporter, 24 h. Potency, µM (titrated, usually from 9.22 µM), inactives show top-dose activation, actives largely listed as activators. actives 2.4% (n = 320,000). AID 485313, 2010; further: % of control where 0% means no effect; nearly all actives have a fitted effect of over 60% in size
#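 NPC1 promoter–luciferase Huh7 cells; 24 h compound; luminescence.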
# ELG1 repair inh: qHTS screen for small molecules that inhibit ELG1-dependent DNA repair in human embryonic kidney (HEK293T) cells expressing luciferase-tagged ELG1. HEK293T ELG1-luciferase reporter, luminescence, 16 h; DNA damage induced by 5-fluorouridine. Potency, µM (series often up to 46.1 µM), without a hit: top-dose activity change, negative = inhibition, hits mostly inhibitors. actives 2.3% (n = 330,000); further: on the % scale 0 is the no-effect control and ±100 the full control effect; nearly all actives have a fitted effect of over 55% in size
#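 Cells (2,000 per well) received 5-fluorouridine plus test compound or DMSO and were incubated 16 hr at 37 °C, 5% CO2. Luciferase activity was read by luminescence 30 min after ONE-Glo addition; signal suppression marked inhibition of damage-induced ELG1 function.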
# Rab9 prom act: qHTS Assay for Rab9 Promoter Activators; AID 485297, 2010; Huh7 Rab9 promoter-luciferase reporter, luminescence, 24 h; Potency, µM (doses to about 9.22 µM), inactives show at the highest dose activation, negative = inhibition, hits mostly activators; actives 2.8% (n = 320,000); further: % of control where 0% means no effect; nearly all actives have a fitted effect of over 60% in size
#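 Huh7 cells stably carrying a Rab9 promoter-luciferase reporter, 1500 cells per well in OP-MEM I with 10% FBS, treated with compound 24 hours at 37C. Luciferase activity read by luminescence after 10 minutes with Amplite reagent.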
# SMN2 splice enh: qHTS Assay for Enhancers of SMN2 Splice Variant Expression; actives 2.8% (n = 210,000); HEK293 SMN2-luciferase splicing reporter, luminescence, 30-36 h; Potency, µM (top dose mostly 46.1 µM), for inactives: at the top dose activity change, positive = activation, hits mostly activators; further: % of control where 0% means no effect; nearly all actives have a fitted effect of over 55% in size
#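 HEK293 cells carry an SMN2 minigene-luciferase reporter in which exon 7 inclusion puts luciferase in frame. Cells were seeded at 2000 cells/well, attached for 10-12 hours, then exposed to compounds for 30-36 hours at 37C before ONE-Glo luminescence.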
# ELG1 genotox: qHTS screen for small molecules that induce genotoxicity in human embryonic kidney (HEK293T) cells expressing luciferase-tagged ELG1; HEK293T ELG1-luciferase reporter, luminescence, 16 h; Potency, µM (titrated, usually from 46 µM), inactives show at the top dose activity change, positive = activation, actives largely listed as activators; actives 1.3% (n = 330,000); further: % of control where 0% means no effect; nearly all actives have a fitted effect of over 60% in size
#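 ELG1-luciferase HEK293T cells, 2,000/well; compound pinned in; 16 hr, 37 °C, 5% CO2; ONE-Glo, 30 min RT; luminescence on CCD imager.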
# FLuc counter: qHTS profiling assay for firefly luciferase inhibitor/activator using purifed enzyme and Km concentrations of substrates (counterscreen for miR-21 project); Luciferin 4-monooxygenase (Photinus pyralis), P08659; purified FLuc, Km substrates, luminescence inhibition; Potency, µM (highest dose often 57.5 µM), inactives show at the highest dose activity change, negative = inhibition, usual class: inhibitors; actives 6.9% (n = 360,000);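 further: plate controls were vehicle for no effect and reference inhibitor for full effect; nearly all actives have a fitted effect of over 55% in size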
# Target sequence (P08659 whole entry, looked up): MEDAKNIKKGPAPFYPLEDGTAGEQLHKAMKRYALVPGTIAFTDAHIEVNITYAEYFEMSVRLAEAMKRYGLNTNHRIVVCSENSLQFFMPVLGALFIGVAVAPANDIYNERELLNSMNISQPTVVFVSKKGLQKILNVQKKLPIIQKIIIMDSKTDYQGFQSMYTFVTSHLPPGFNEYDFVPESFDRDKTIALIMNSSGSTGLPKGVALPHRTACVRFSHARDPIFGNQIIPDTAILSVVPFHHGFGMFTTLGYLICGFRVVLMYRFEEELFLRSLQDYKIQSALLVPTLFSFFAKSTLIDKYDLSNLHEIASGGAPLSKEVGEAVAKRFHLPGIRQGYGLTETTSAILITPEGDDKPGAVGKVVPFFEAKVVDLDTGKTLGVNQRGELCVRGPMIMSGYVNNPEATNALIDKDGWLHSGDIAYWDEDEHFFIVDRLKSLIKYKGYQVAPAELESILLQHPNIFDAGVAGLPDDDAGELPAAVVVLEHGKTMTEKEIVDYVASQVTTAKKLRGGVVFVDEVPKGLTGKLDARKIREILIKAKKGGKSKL
#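 Purified P. pyralis luciferase, 10 nM final, with Km-level 10 uM D-luciferin and 10 uM ATP in 50 mM Tris acetate pH 7.5, 10 mM Mg acetate, 0.01% Tween-20, 0.05% BSA; 6-point qHTS titration about 60 µM downward; luminescence read.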
# An asterisk follows results filed as active; ? = inconclusive; . = no result shown; ! = not active in a repeat; [ ] = remark or other dose. Shown are actives, neighbours in structure and some others; about 9.3% of the full set was active somewhere. The call rests on the fitted dose curve; in most records, active means well fitted curve in the direction sought with a large enough effect; inconclusive means small, poorly fitted or top-dose-only effect, or another doubt; inactive means no such curve, though single readings can be large; an effect the other way counts as inactive or inconclusive. Potency means the concentration at half of the fitted maximal effect.
SMILES,NPC1 promoter act,ELG1 repair inh,Rab9 prom act,SMN2 splice enh,ELG1 genotox,FLuc counter
COc1ccc(OCC(=O)Nc2ccc(N3CCOCC3)cc2)cc1,9.5%,-13.3%,5.1%,14.5%,0.3%,-1.3%
O=C(NC(=S)N1CCCC(O)C1)c1ccco1 (stereo not given),.,0.6%,.,.,3.2%,.
CC(=O)OC(C(=O)NCc1ccc2c(c1)OCO2)c1ccccc1Cl (stereo not given),3.3%,?,15.3%,-1.4%,-3.3%,-5.8%
Cn1c2ccccc2c2cnn(CC(=O)N3CCN(c4cccc(C(F)(F)F)c4)CC3)c(=O)c21,.,.,.,1.3%,.,-3.7%
O=c1oc2ccccc2cc1-c1csc(Cc2nc(-c3ccc(Cl)cc3)cs2)n1,-21.7%,?,-30.8%,-76.0%,8.6%,5.7%
COc1cc(-c2cc(C(=O)Nc3ccc(O)cc3)c3ccccc3n2)cc(OC)c1OC,3.3%,5.8µM*,-8.4%,.,-10.3%,?
CCN(CC)CCNC(=S)Nc1ccc(Cl)cc1,-3.1%,11.3%,-15.1%,24.3%,-0.4%,0.7%
O=C(NCCNC(=O)c1ccccc1F)c1ccco1,1.0%,13.4%,0.3%,.,1.0%,0.5%
Cc1ccc(NC(=O)c2csc(-c3ccccc3)c2C)cc1,0.112µM*,?,0.316µM*,-3.7%,?,0.0953µM*
COc1ccc(C2CN=NC23CCc2ccccc2C3=O)cc1 (stereo not given),-3.4%,?,1.2%,.,1.8%,16.9µM*
Cc1cccc(-c2noc(Cc3ccc(Cl)cc3)n2)c1,27.7%,?,?,?,18.4µM*,?
CC(OC(=O)CC1CC2CCC1C2)C(=O)Nc1ccc(C(N)=O)cc1 (stereo not given),0.0%,?,-4.9%,.,3.8%,2.9%
Cc1ccccc1OCC(=O)N(Cc1nc(-c2ccccc2)no1)C(C)C,-2.8%,-12.6%,1.4%,8.5%,-0.2%,-0.8%
CC1(C)CC(=O)C(C=Nc2ccc(Cl)cn2)=C(O)C1,-3.9%,15.4%,0.5%,-12.2%,2.4%,?
CCOC(=O)Cc1csc(NC(=O)COc2ccccc2)n1,-4.1%,-1.0%,-4.7%,3.6%,-0.7%,?
CCc1ccc(NC(=O)Nc2ccccc2OCc2cc(=O)n3ccccc3n2)cc1,.,.,.,.,.,0.213µM*
CC(C)c1cccc2c([Si](C)(C)C)c3c(nc12)-c1cccc(=O)n1C3,.,.,.,-4.6%,.,.
C=CCn1c(=O)c2ccccc2n2c(SCc3nc4ccccc4s3)nnc12,4.7%,?,?,-25.6%,?,12µM*
CCOC(=O)c1ccccc1NC(=O)Cc1ccc(S(=O)(=O)N2CCCC2)s1,.,25.9µM*,.,.,-4.7%,.
COc1ccc(CNc2ncnc3c2[nH]c2cc(OC)c(OC)cc23)cc1,-2.9%,?,-3.8%,.,10.4%,23.9µM*
COc1ccc(/C=C/C(=O)c2ccc[nH]2)cc1OC,?,?,3.16µM*,?,20.6µM*,12µM*
COc1cc(C(=O)Nc2cc(C)ccn2)cc(OC)c1OC,-2.2%,-5.5%,-1.8%,23.1%,0.4%,-7.8%
COc1ccc(-c2cn3nc(N4CCC(C(=O)Nc5cc(Cl)ccc5OC)CC4)sc3n2)cc1,.,.,.,.,.,-19.3%
COc1ccc(OC2C(=O)N(c3cc(C)ccc3C)C2c2ccc(OC)c(OC)c2)cc1 (stereo not given),-0.2%,18.4µM*,2.1%,-14.4%,-6.2%,-0.7%
COc1ccc(OC)c(-c2csc(NC(=O)Cc3cccs3)n2)c1,-3.7%,?,-2.7%,-21.9%,0.4%,13.5µM*
SMILES,NPC1 promoter act,ELG1 repair inh,Rab9 prom act,SMN2 splice enh,ELG1 genotox,FLuc counter
CN(Cc1ccccc1)C(=O)c1ccc2c(c1)N(Cc1ccccc1Cl)C(=O)c1ccccc1S2,.,.,.,.,.,5.5%
COc1ccc(CNC(=O)CN2CCN(S(=O)(=O)c3c(C)c(C)cc(C)c3C)CC2)cc1OC,.,7.3µM*,.,.,-4.2%,.
COc1ccc(/C=C/C(=O)NC(=S)Nc2ccc(S(N)(=O)=O)cc2)cc1,-0.9%,-1.2%,-0.7%,.,-0.5%,1.8%
O=C(O)Cn1nnn(-c2ccccc2)c1=S,.,.,.,-7.6%,.,3.8%
CC1CCC(N(CCCN)Cc2ccco2)CC1C (stereo not given),0.5%,-2.6%,-7.0%,-3.8%,-6.9%,-1.6%
O=C(N/N=C/C1CC=CCC1)c1cc(Br)ccc1O (stereo not given),-0.7%,?,1.2%,6.3%,0.7%,13.5µM*
O=C(Nc1cccnc1)c1cc2c(ccc3ccccc32)o1,.,.,.,11.2µM*,.,0.953µM*
Cc1cccc(-c2noc(CNC(=O)c3ccoc3C)n2)c1,-0.1%,20.1%,-1.0%,.,7.6%,-1.4%
N#CCCN(Cc1cccnc1)C(=S)Nc1ccccc1Cl,-1.2%,-13.0%,0.1%,-4.7%,-0.8%,-1.7%
COc1cc(C)ccc1OCc1cc(C(=O)N2CCCCCC2)no1,17.7%,?,22.0%,.,1.6%,?
CCc1ccc(NC(=O)c2[nH]c(C)c(C(C)=O)c2C)cc1,1.58µM*,?,1.58µM*,.,?,12µM*
Clc1cccc(/C=N/Nc2ncnc3ccccc23)c1,?,?,3.98µM*,?,?,4.78µM*
Cn1c(=O)c2c(ncn2Cc2cccc(Cl)c2)n(C)c1=O,-7.1%,-23.1%,-24.1%,-36.0%,2.5%,-0.4%
O=C(Nc1nnc(S(=O)(=O)Nc2ccccc2)s1)c1ccccc1Cl,-2.6%,18.9%,-2.3%,.,3.4%,9.53µM*!
Cc1cccc(N2N=C(C(=O)Nc3ccc(Cl)c(S(=O)(=O)N4CCOCC4)c3)CCC2=O)c1,2.5%,?,-4.0%,.,0.2%,-1.0%
O=C(c1cc2ccccc2cc1O)N1CCCC1,-2.7%,-5.2%,-6.1%,.,-0.3%,1.6%
Cc1ccccc1NCc1nc2ccccc2n1C,1.41µM*,?,2µM*,.,4.11µM*,4.26µM*
COc1ccc(C(=O)OCC(=O)c2c[nH]c3ccccc23)cc1OC,20.8%,?,19.2%,.,0.5%,-12.6%
Cc1cc(C(F)(F)F)n(-c2nc(C(=O)NNS(=O)(=O)c3ccccc3)cs2)n1,-4.9%,13.3%,-1.9%,-11.0%,0.0%,1.3%
CCn1c(O)c(C=NC2CCCC(C)C2C)sc1=S (stereo not given),?,?,?,.,?,15.1µM*
Cc1ccc(C(=O)NCCc2ccccc2)cc1,?,?,0.0398µM*,.,?,0.536µM*
COc1ccccc1-c1nc(S(=O)(=O)c2ccccc2)c(N2CCCCC2)o1,1.0%,0.7%,-8.5%,.,-2.0%,2.6%
Cc1ccc(-n2c(C)cc(/C=c3/sc4nc5ccccc5n4c3=O)c2C)cc1,-22.3%,?,-28.0%,-79.4%,-1.5%,1.2µM*
C(=N\Nc1nc(N2CCCC2)nc(N2CCCC2)n1)/c1ccncc1,-1.0%,-19.7%,-5.2%,-13.7%,-6.1%,-2.8%
